The structures appear in SMILES notation. Several values for one entry are separate records, joined by “and”; a condition that tells them apart may be missing. Identical values can stand only once. Activity calls are given as the source filed them.

The target of one assay is Albumin (Bos taurus) (UniProt P02769). Put plainly: compounds binding labelled BSA control protein – biochemical, small-molecule microarray, Alexa647 label, 635/667 nm fluorescence, artefact control for SMM control protein annotation, profiling panel (AID 1118).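 Also: score merges 667 nm emission intensity and signal-to-noise per printed compound spot.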 The conditions noted are these: BSA-A647 binding, fluorescence 635 nm, higher = more signal.
Assay [1] can be described thus: probe aXIP binding to arrayed compounds – biochemical, NeuroSMM set, 635/667 nm fluorescence, primary screen (AID 1119).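 Also: probe is the protein aXip251-270 applied at 1 µg/mL to compound-printed slides; binding of probe to printed compounds measured as 667 nm fluorescence plus signal to noise.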 Conditions: small-molecule microarray, higher = more signal, called active from +8 up or from −8 down.
Assay [2] in a line: probe aNOTCH3 binding on compound microarray – biochemical, small-molecule microarray, 635/667 nm fluorescence, primary screen (AID 1120).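 Also: probe is a biotin-tagged antibody raised against NOTCH3 rather than NOTCH3 protein; score merges spot fluorescence near 667 nm with spot signal to noise.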 The conditions noted are these: higher = more signal.
Assay [3] can be described thus: probe aNOTCH2 binding on compound microarray – biochemical, small-molecule microarray, 635/667 nm fluorescence, primary screen (AID 1121).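 Also: score merges feature fluorescence read at 667 nm with its signal to noise.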 The conditions noted are these: higher = more signal.
Assay [4] has as its target Carbonic anhydrase 2 (Homo sapiens) (UniProt P00918). Put plainly: compounds binding carbonic anhydrase 2 – biochemical, small-molecule microarray, Alexa647-labelled CAII, profiling panel (AID 1122). Conditions: CAII-A647 binding fluorescence, higher = more signal.
A short description of assay [5]: COS7 lysate on small-molecule microarray, probe aHis, 635 nm (AID 1123).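 Also: z-score combines 667nm fluorescence intensity with signal-to-noise per printed compound spot.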 Conditions: COS7 cell lysate, fluorescence, higher = more signal.
Assay [6] can be described thus: probe aLAP1 signal on lysate-treated microarray – cell lysate, small-molecule microarray, COS7 lysate, primary screen (AID 1124).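 Also: lysate comes from COS7 cells expressing LAP1 and is applied at 0.3 µg/mL; score merges spot fluorescence near 667 nm with signal-to-noise over triplicate slides.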 Conditions: probe aLAP1, fluorescence, higher = more signal.
The subject of a further assay is Sam68 (KHDRBS1). Description: compounds binding KHDRBS1 protein – biochemical, small-molecule microarray, 635 nm fluorescence, primary screen (AID 1125).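 Also: score merges 667 nm channel intensity with signal to noise over triplicate slides.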 Conditions: higher = more signal.
Assay [7] relates to Chordin-like protein 2 (CHRDL2). Description: compounds binding chordin-like 2 – biochemical, small-molecule microarray, 635 nm fluorescence, primary screen (AID 1126).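 Also: printed compound slides probed with Chrdl2 protein at 4 µg/mL for 1 h at 4 C; score merges 667 nm emission intensity with signal to noise over three replicate slides.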 The conditions noted are these: fluorescence 635 nm, higher = more signal.
For assay [8], the target named is Concanavalin-A (Canavalia ensiformis) (UniProt P02866). Description: compounds binding concanavalin A lectin – biochemical, small-molecule microarray, Alexa647 label, 635 nm, artefact control for SMM control protein annotation, primary screen (AID 1127).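 Also: z combines 667 nm emission intensity with signal-to-noise across three replicate slides.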 Conditions: ConA-A647 binding fluorescence, higher = more signal.
Chain of Concanavalin-A (Canavalia ensiformis) (P02866 whole entry, looked up): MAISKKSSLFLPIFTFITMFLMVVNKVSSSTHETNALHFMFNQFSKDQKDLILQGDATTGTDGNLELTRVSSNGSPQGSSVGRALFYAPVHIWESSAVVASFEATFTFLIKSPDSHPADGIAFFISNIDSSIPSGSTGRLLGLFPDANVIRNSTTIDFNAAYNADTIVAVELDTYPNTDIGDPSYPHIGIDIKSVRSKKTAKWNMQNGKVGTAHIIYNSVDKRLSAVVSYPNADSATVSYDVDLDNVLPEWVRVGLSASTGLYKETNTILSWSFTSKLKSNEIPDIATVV

Chain of Albumin (Bos taurus) (P02769 whole entry, looked up): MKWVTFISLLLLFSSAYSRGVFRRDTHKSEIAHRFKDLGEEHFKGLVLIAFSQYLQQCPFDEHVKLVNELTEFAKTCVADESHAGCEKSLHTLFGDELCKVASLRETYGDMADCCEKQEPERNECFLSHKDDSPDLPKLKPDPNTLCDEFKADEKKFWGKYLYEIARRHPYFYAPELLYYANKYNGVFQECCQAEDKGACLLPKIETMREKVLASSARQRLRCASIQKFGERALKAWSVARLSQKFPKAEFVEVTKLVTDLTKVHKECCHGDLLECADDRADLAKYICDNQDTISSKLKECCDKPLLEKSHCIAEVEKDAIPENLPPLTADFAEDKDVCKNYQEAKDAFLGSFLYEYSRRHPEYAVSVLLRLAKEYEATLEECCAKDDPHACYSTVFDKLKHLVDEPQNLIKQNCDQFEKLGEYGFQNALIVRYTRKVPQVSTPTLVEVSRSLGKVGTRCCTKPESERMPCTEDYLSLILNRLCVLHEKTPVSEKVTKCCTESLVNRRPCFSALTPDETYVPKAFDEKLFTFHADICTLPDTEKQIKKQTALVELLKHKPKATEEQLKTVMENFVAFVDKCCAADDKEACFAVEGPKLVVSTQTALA

Regarding `Cc1ccc(S(=O)(=O)N[C@@H]2COC(=O)CC=C[C@@H](C)[C@@H]3C=C[C@H](O)[C@@H](COC(=O)CC=C[C@H]2C)O3)cc1`, the composite z-score is -0.311 and -0.304 in the assay with Albumin (Bos taurus); 0.0426 and -0.161 in assay [2]; -0.14 and -0.124 in assay [3]; -0.0023 and 0.221 in [4]; -0.348 and 0.043 in assay [5]; 0.0386 and 0.26 in assay [6]. The composite z-score with Sam68 (KHDRBS1) is -0.132 and 0.293; in assay [7], 0.711 and 0.396; in assay [8] it was -0.6 and 0.152. In addition, the composite Z-score in [1] is -0.842 (inactive) and -0.0662 (inactive).

Take `COC(=O)CC=C[C@@H](C)[C@@H](CO)NS(=O)(=O)c1ccc(C)cc1`: the composite z-score with Albumin (Bos taurus) was 0.0833 and -0.252; in assay [2], -0.0391 and 0.111; in [3] it was -0.0703 and -0.14; in assay [4], -0.121 and 0.0581; in [5], -0.114 and 0.0271; in [6], -0.144 and -0.481. The composite z-score in the assay with Sam68 (KHDRBS1) was -0.182 and 0.567; in assay [7] it was 0.696 and 1.03; in assay [8], -0.213 and -0.52. Besides, the composite Z-score in assay [1] was 0.105 (inactive) and 0.309 (inactive).

Take `Cc1ccc(S(=O)(=O)N[C@H]2COC(=O)[C@@H](Cc3ccccc3)NC(=O)[C@@H](C)COC(=O)CC=C[C@@H]2C)cc1`: the composite z-score was -0.92 and -0.489 with Albumin (Bos taurus); -0.279 and -0.132 in assay [2]; -0.162 and -0.185 in [3]; -0.363 and 0.129 in assay [4]; -0.902 and 0.614 in assay [5]; -0.221 and -0.16 in [6]. Moreover, the composite z-score is -0.309 and 0.663 in the assay on Sam68 (KHDRBS1); 0.748 and 0.691 in [7]; 0.117 and 0.0745 in assay [8]. The composite Z-score in assay [1] is 0.103 (inactive) and 0.304 (inactive).

`CCOC(=O)C[C@H]1[C@H](OC(=O)c2ccccc2-c2ccccc2)[C@@H](NC(=O)Cc2ccc(OC)cc2)c2cc(OCCCO)ccc2N1C(=O)Cc1ccc(OC)cc1`: the composite z-score in the assay with Albumin (Bos taurus) was 0.56 and -0.0815; in assay [2] it was 0.23 and 0.0762; in [3], 0.0922 and -0.189; in assay [4] it was 0.285 and -0.324; in assay [5] it was 0.324 and 0.46; in assay [6], 0.621 and -0.153. Moreover, the composite z-score in the assay with Sam68 (KHDRBS1) is 0.821 and -0.28; in [7], -0.362 and -0.24; in [8], 0.712 and -1.55. Further, the composite Z-score in assay [1] was 0.376 (inactive) and -0.265 (inactive).

For the compound `C=CCN(C(=O)C1N(CCOCCO)C(=O)C2C(C(=O)O)C3C=CC21O3)c1ccc(OC)cc1` (stereo not given), the composite z-score is -0.0638 and -1.17 with Albumin (Bos taurus); -0.421 and -0.459 in assay [2]; -0.211 and -0.143 in assay [3]; 0.797 and 0.959 in assay [4]; -0.39 and 0.89 in [5]; 1.39 and 0.112 in [6]. Also, the composite z-score with Sam68 (KHDRBS1) is -1.5 and -2.25; in assay [7] it was -2.17 and -3.32; in [8] it was -2.82 and -1.96. Further, the composite Z-score in [1] was -0.598 (inactive) and -0.613 (inactive).

On to `CC(CO)N1C(=O)[C@@H]2C3C(=O)OCCC=C[C@H]3OC23C=CCN(C(C)(C)C)C(=O)[C@@H]13` (stereo not given in full), for which the composite z-score with Albumin (Bos taurus) was 0.231 and -0.322; in [2], -0.34 and 0.037; in [3] it was -0.211 and -0.14; in assay [4], 0.863 and 0.837; in assay [5], -0.329 and 0.395; in assay [6], 0.241 and 1.27. In addition, the composite z-score with Sam68 (KHDRBS1) is -0.349 and 0.36; in assay [7] it was -1.5 and -0.54; in assay [8], -2.13 and -0.887. For the same compound, the composite Z-score in [1] is -0.734 (inactive) and 0.825 (inactive).

For `COC(=O)[C@H](C)NC(=O)CCC1CC(OC(=O)NCCc2ccc(F)cc2)CC2(CCCC(COC(=O)NCCCN3CCCC3=O)O2)O1` (stereo not given in full), the composite z-score was found to be 0.171 with Albumin (Bos taurus); 0.0159 in assay [2]; 0.666 in assay [3]; 0.194 in assay [4]; 0.275 in assay [5]; 0.0736 in assay [6]. Further, the results for the composite z-score (with Sam68 (KHDRBS1); in assay [7]; in assay [8]) were 1.3, 0.407 and 1.07, respectively. Besides, the composite Z-score in [1] is 2.06 (inactive).

Take `C=CCN(C(=O)C(c1cccs1)N(C(=O)/C=C\C(=O)O)c1c(Cl)cccc1CO)c1ccc(OC)cc1` (stereo not given): the composite z-score is -0.464 and -0.473 with Albumin (Bos taurus); -0.374 and -0.246 in assay [2]; -0.179 and -0.127 in assay [3]; 0.819 and 0.837 in [4]; 1.8 and 0.329 in assay [5]; 0.78 and 0.281 in [6]. Further, the composite z-score in the assay with Sam68 (KHDRBS1) is -0.818 and -0.2; in assay [7], -4.02 and -0.896; in assay [8] it was -0.772 and -1.14. Further, in assay [1], the composite Z-score is -0.244 (inactive) and 0.222 (inactive).

On to `C=CCN(Cc1ccccc1)C(=O)C1N(C(C)(C)CO)C(=O)C2C(C(=O)O)C3C=CC21O3` (stereo not given), for which the composite z-score with Albumin (Bos taurus) was -1.24 and -0.826; in assay [2] it was -0.358 and -0.475; in [3] it was -0.126 and -0.0956; in assay [4], 0.47 and 0.296; in assay [5], -0.0142 and -0.798; in assay [6] it was -0.587 and -0.987. Further, the composite z-score is -1.6 and -1.66 in the assay with Sam68 (KHDRBS1); -2.74 and -1.88 in [7]; -2.4 and -2.33 in assay [8]. Besides, in assay [1], the composite Z-score is -0.498 (inactive) and -0.61 (inactive).

`CC(CO)N1C(=O)[C@@H]2C3C(=O)OCCC=C[C@H]3OC23C=CCN(c2ccc4ccccc4c2)C(=O)[C@@H]13` (stereo not given in full): the composite z-score with Albumin (Bos taurus) is -0.452 and 0.947; in assay [2], -0.1 and -0.498; in [3] it was -0.14 and -0.299; in assay [4], 0.838 and 0.84; in [5] it was 0.506 and 0.368; in assay [6], 0.697 and 0.476. Also, the composite z-score with Sam68 (KHDRBS1) was 0.31 and -0.264; in assay [7], -0.937 and -1.09; in assay [8], 0.0026 and -0.279. In addition, in assay [1], the composite Z-score is -0.862 (inactive) and 0.322 (inactive).

On to `C[N+](C)(C)CCCCCCNC(=O)[C@@H]1C[C@@H]2C(=O)N[C@@H](CCCC[N+](C)(C)C)C(=O)N2[C@@H]1c1ccc(O)cc1`, for which the composite z-score with Albumin (Bos taurus) is -0.595 and 0.0621; in assay [2] it was -0.0918 and 0.0016; in assay [3] it was -0.164 and -0.147; in assay [4], 0.747 and 0.82; in assay [5], -0.251 and 0.233; in assay [6], 0.774 and 0.322. Further, the composite z-score in the assay on Sam68 (KHDRBS1) was -0.351 and 0.428; in assay [7], 0.952 and 0.671; in assay [8] it was 0.197 and 0.299. Besides, in assay [1], the composite Z-score was 0.722 (inactive) and 0.318 (inactive).

As for `CC(CO)N1C(=O)[C@@H]2C3C(=O)OCCC=C[C@H]3OC23C=CCN(c2ccc(Cl)cc2)C(=O)[C@@H]13` (stereo not given in full), the composite z-score in the assay with Albumin (Bos taurus) was -0.999 and 0.734; in assay [2], -0.33 and 0.0749; in [3] it was -0.0995 and 0.0031; in assay [4], 0.889 and 0.596; in assay [5] it was -0.31 and 0.287; in assay [6] it was -0.102 and -0.304. Besides, the composite z-score with Sam68 (KHDRBS1) is -0.805 and 0.2; in assay [7], -1.51 and -0.496; in assay [8] it was -0.935 and 0.094. Also, the composite Z-score in assay [1] is -0.33 (inactive) and 0.551 (inactive).

`CC(CO)N1C(=O)[C@@H]2C3C(=O)OCCC=C[C@H]3OC23C=CCN(Cc2ccccc2)C(=O)[C@@H]13` (stereo not given in full): the composite z-score is -0.561 and -0.652 with Albumin (Bos taurus); -0.207 and -0.136 in [2]; -0.174 and -0.133 in assay [3]; 0.84 and 0.944 in [4]; -0.205 and 0.481 in [5]; 0.716 and 0.0818 in [6]. Moreover, the composite z-score in the assay on Sam68 (KHDRBS1) is -0.0818 and -0.239; in assay [7], -0.927 and -0.898; in [8], -1.3 and -1.38. In addition, the composite Z-score in [1] is 0.0931 (inactive) and -0.171 (inactive).

`C=CCN(C(=O)C1N(C(C)(C)CO)C(=O)C2C(C(=O)O)C3C=CC21O3)C(C)(C)C` (stereo not given): the composite z-score was -0.768 and -1.3 with Albumin (Bos taurus); -0.664 and -0.47 in assay [2]; -0.154 and -0.208 in [3]; 0.856 and 0.799 in assay [4]; -1.2 and 0.643 in assay [5]; -0.393 and 1.52 in assay [6]. In addition, the composite z-score is -0.967 and -0.65 with Sam68 (KHDRBS1); -3.3 and -1.67 in assay [7]; -0.855 and -1.83 in assay [8]. Further, the composite Z-score in [1] is -0.057 (inactive) and -0.12 (inactive).

The values above are taken from PubChem BioAssay.
